This note sets out measurements from PubChem BioAssay (NCI).

Holding throughout (assay): NCI-60 one-dose screen, 48 h (100 = growth as untreated, 0 = no growth, -100 = all killed)
Experiment [1] concerns DU-145 prostate.
Experiment [2] relates to K-562 leukemia.
The subject of experiment [3] is MALME-3M melanoma.
Experiment [4] has as its system MDA-MB-231 breast.
The subject of experiment [5] is RXF 393 renal.
Experiment [6] has as its system SF-268 CNS.
The test system of experiment [7] is SF-295 CNS.
Experiment [8] has as its system SF-539 CNS.
For experiment [9], the system named is UACC-257 melanoma.
For experiment [10], the system named is M14 melanoma.

Where “and” joins values, the source holds several entries; their conditions need not be identical. Equal entries are not always repeated. Compounds without any hit were thinned out: in the full panel of roughly 83,000, 20% have a hit.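 Cell lines were cultured in 96-well plates, exposed to a single compound concentration, and assessed for percent growth 48 hours later.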 A number with no mark means an inactive call. Calls of active or inactive are those of the source. How the source made its calls: active means growth percent below 10; inactive means the rest.

For `CCN(Cc1ccccc1)c1ccc(/C=C2\COc3ccccc3C2=O)cc1`, the growth in [1] (10 µM) is 101%; in experiment [1] (100 µM), 47.8%; in experiment [2] (10 µM) it was 78.4%; in [2] (100 µM), 6.4% (active); in experiment [3] (10 µM), 99.1%; in experiment [3] (100 µM), 54.5%. For the same compound, the growth in experiment [4] (10 µM) was 101%; in experiment [4] (100 µM), 43%; in experiment [5] (10 µM) it was 109%; in [5] (100 µM), 37.3%; in experiment [6] (10 µM), 101%; in experiment [6] (100 µM), 54.7%. For the same compound, the growth was 94.4% in experiment [7] (10 µM); 54.4% in [7] (100 µM); 97.3% in experiment [8] (10 µM); 61.1% in experiment [8] (100 µM); 92.6% in [9] (10 µM); 42.8% in experiment [9] (100 µM). Besides, the growth in experiment [10] (10 µM) was 97.4%; in experiment [10] (100 µM) it was 28.9%.
Consider `Clc1ccc(/C=N\N2CCCCCC2)cc1`, for which the growth in [1] (10 µM unless noted) is 112% and 102%; in experiment [2] (10 µM unless noted), 87.7%; in experiment [3] (10 µM unless noted), 98%; in [4] (10 µM unless noted), 89.7% and 99.9%; in experiment [5] (10 µM unless noted) it was 92% and 119%; in [6] (10 µM unless noted) it was 103% and 115%. The growth in [7] (10 µM unless noted) is 96.4% and 95.9%; in [8] (10 µM unless noted), 115% and 92%; in [9] (10 µM unless noted), 104% and 109%; in [10] (10 µM unless noted) it was 104% and 111%.
As to `Nc1nc(CSc2n[nH]c(N)n2)nc(Nc2ccccc2)n1`, the growth was 104% in experiment [1] (10 µM unless noted); 99.1% in experiment [2] (10 µM unless noted); 104% in [3] (10 µM unless noted); 105% in experiment [4] (10 µM unless noted); 114% in [5] (10 µM unless noted); 93.1% in experiment [6] (10 µM unless noted). Besides, the growth in experiment [7] (10 µM unless noted) is 97.6%; in [8] (10 µM unless noted), 102%; in experiment [9] (10 µM unless noted), 107%; in experiment [10] (10 µM unless noted) it was 105%.
As for `CCN(CC)CC#CCOC(=O)[C@]1(C)CCC[C@]2(C)c3ccc(C(C)C)cc3CC[C@@H]12`, the growth in experiment [1] (10 µM unless noted) was 91.9%; in experiment [2] (10 µM unless noted) it was 63.4%; in experiment [3] (10 µM unless noted), 77.2%; in experiment [4] (10 µM unless noted), 101%; in experiment [5] (10 µM unless noted), 74.5%; in experiment [6] (10 µM unless noted) it was 96.3%. The growth in experiment [7] (10 µM unless noted) is 92.8%; in experiment [8] (10 µM unless noted), 79.6%; in [9] (10 µM unless noted) it was 86.2%; in [10] (10 µM unless noted), 87%.
In the case of `O=C1C(=C(O)c2ccccc2)C(=O)c2ccccc21`, the growth was 104% in [1] (10 µM unless noted); 95.4% in experiment [2] (10 µM unless noted); 103% in [3] (10 µM unless noted); 107% in [4] (10 µM unless noted); 135% in experiment [5] (10 µM unless noted); 95.2% in [6] (10 µM unless noted). Besides, the growth in [7] (10 µM unless noted) was 105%; in [8] (10 µM unless noted), 100%; in [9] (10 µM unless noted), 108%; in experiment [10] (10 µM unless noted) it was 102%.
Consider `CC(=O)/C=C/c1ccc(OCc2ccc(Cl)cc2)cc1`, for which the growth in experiment [1] (10 µM) is 96.6%; in experiment [1] (100 µM), 52.9%; in experiment [2] (10 µM), 79.1%; in experiment [2] (100 µM) it was 26.1%; in experiment [3] (10 µM), 110%; in experiment [3] (100 µM), -1.84% (active). The growth was 117% in experiment [4] (10 µM); 9.42% (active) in [4] (100 µM); 105% in [5] (10 µM); 55.5% in [5] (100 µM); 101% in experiment [6] (10 µM); 52.3% in experiment [6] (100 µM). Besides, the growth in experiment [7] (10 µM) is 99.1%; in experiment [7] (100 µM), 39.9%; in [8] (10 µM), 109%; in experiment [8] (100 µM), 44.4%; in [9] (10 µM), 86.6%; in [9] (100 µM), -1.1% (active). Also, the growth was 98.2% in experiment [10] (10 µM) and 36.1% in experiment [10] (100 µM).
As to `COc1c(O)c(O)cc2c3c(oc12)CC(c1ccc2c(c1)OCO2)CC3=O` (stereo not given), the growth in experiment [1] (10 µM unless noted) is 68.8%; in experiment [2] (10 µM unless noted), 17.2%; in experiment [3] (10 µM unless noted), 95.7%; in [4] (10 µM unless noted), 70.5%; in [5] (10 µM unless noted), 105%; in experiment [6] (10 µM unless noted) it was 53.9%. Besides, the growth in [7] (10 µM unless noted) was 101%; in [8] (10 µM unless noted), 67.6%; in [9] (10 µM unless noted), 55.3%; in experiment [10] (10 µM unless noted) it was 23.3%.
Take `Cc1ccc(-c2nc(C#N)c(S(=O)(=O)N(C)C)o2)cc1`: the growth in experiment [1] (10 µM unless noted) was 103%; in [2] (10 µM unless noted), 12.3%; in experiment [3] (10 µM unless noted), 52.6%; in [4] (10 µM unless noted), 88.1%; in experiment [5] (10 µM unless noted), 105%; in experiment [6] (10 µM unless noted), 104%. Further, the growth in experiment [7] (10 µM unless noted) is 100%; in experiment [8] (10 µM unless noted) it was 102%; in [9] (10 µM unless noted), 94.8%; in [10] (10 µM unless noted) it was 64.3%.
For `O=C(NCc1ccc(Cn2c(=O)sn(-c3ccc(Cl)cc3)c2=O)cc1)OCc1ccc2c(Cl)cc(Cl)c(O)c2n1`, the growth was 44.8% in experiment [1] (10 µM unless noted); 29.8% in experiment [2] (10 µM unless noted); 78.3% in experiment [3] (10 µM unless noted); 72% in experiment [4] (10 µM unless noted); 25.8% in experiment [5] (10 µM unless noted); 54.6% in experiment [6] (10 µM unless noted). Besides, the growth in experiment [7] (10 µM unless noted) was 18.2%; in experiment [8] (10 µM unless noted), 42.5%; in [9] (10 µM unless noted), 78.1%; in experiment [10] (10 µM unless noted), 50.5%.
In the case of `CCOc1ccc(C(=O)Cc2ccccc2)cc1`, the growth in [1] (10 µM unless noted) was 105% and 112%; in [2] (10 µM unless noted), 108% and 103%; in [3] (10 µM unless noted) it was 101%; in experiment [4] (10 µM unless noted), 113% and 102%; in [5] (10 µM unless noted), 117% and 96.4%; in [6] (10 µM unless noted), 110% and 117%. The growth was 121% and 89.3% in [7] (10 µM unless noted); 101% and 116% in [8] (10 µM unless noted); 110% and 99.2% in experiment [9] (10 µM unless noted); 114% and 106% in experiment [10] (10 µM unless noted).
In the case of `CONC1=Nc2cc(NC(N)=NCc3ccccc3)c(N(C)C3CCCCC3)cc2OC1`, the growth was 72.6% in experiment [1] (10 µM unless noted); 23.6% in experiment [2] (10 µM unless noted); 78.6% in experiment [3] (10 µM unless noted); 25.5% in experiment [4] (10 µM unless noted); 41.2% in [5] (10 µM unless noted); 68.1% in experiment [6] (10 µM unless noted). Also, the growth in experiment [7] (10 µM unless noted) is 83.3%; in experiment [8] (10 µM unless noted) it was 75.9%; in experiment [9] (10 µM unless noted) it was 89.5%; in experiment [10] (10 µM unless noted), 78.1%.
